According to PMC6212790, “How bacterial xenogeneic silencer rok distinguishes foreign from self DNA in its resident genome”:
In all, about 33,000 sequences were measured (“e-score”: median about -0.037, highest 2% from about 0.34 on). Shown is part of a subset that was picked to be rich in the highest values.

molecular target: T1, GST-Rok (full length) (Bacillus subtilis subsp. subtilis str. …, UniProt O34857 1-191); test: protein binding microarray; Rok is a gene silencer of Bacillus subtilis; high values mean tight binding; settings: protein: recombinant; tags: GST (pTH5325, pDEST15-Magic modified); dsDNA, one strand shown
T1 sequence: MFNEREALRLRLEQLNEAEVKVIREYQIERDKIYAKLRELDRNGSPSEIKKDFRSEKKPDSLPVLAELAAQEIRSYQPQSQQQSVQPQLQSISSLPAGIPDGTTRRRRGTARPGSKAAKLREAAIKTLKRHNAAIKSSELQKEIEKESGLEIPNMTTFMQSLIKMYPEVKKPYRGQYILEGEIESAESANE
Procedure, shortened: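 Every oligonucleotide joins a 25-mer constant primer to a 35-mer variable part drawn from a de Bruijn sequence of order 10, so each non-palindromic 8-mer appears at least 32 times and each palindromic 8-mer 16 times. The preference for every 8-mer is reported as a unitless, rank-based enrichment score (E-score). This score spans 0.5 for the most favored 8-mer to −0.5 for the most disfavored.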

Row | Sequence | binding signal [E-score]
1 | CAATTTAA | 0.152
2 | CAGCATTC | 0.0234
3 | GGAGCAGA | -0.132
4 | CTCTATTC | 0.00987
5 | CTCCATAC | 0.166
6 | AAAATAGC | 0.179
7 | ATATACGA | 0.23
8 | CGAACTAC | 0.358
9 | TCCAGTCA | -0.0213
10 | AATACTAG | 0.341
11 | TAATAATA | 0.395
12 | ATGATAGG | 0.0932
13 | CTACCTAA | 0.22
14 | CTGCCCAC | -0.168
15 | AGTAGCTA | 0.386
16 | ATCAATTG | 0.221
17 | CGCTAGTA | 0.31
18 | CATCGACA | 0.0503
19 | ATACGATA | 0.366
20 | CTTATATA | 0.253
21 | TACATGTA | 0.339
22 | CTTACGTA | 0.179
23 | CAAATACC | 0.126
24 | AGGCTTAA | -0.159
25 | CCAATTGC | 0.145

Row | Sequence | binding signal [E-score]
26 | AGGTATGC | 0.154
27 | CGAGGTCC | -0.0704
28 | ACCTTCTC | -0.145
29 | ACATATGG | 0.168
30 | AATAGTAT | 0.292
31 | CGGTAGAG | 0.0632
32 | AGAGTTAC | 0.152
33 | CACCATCG | -0.0961
34 | ACTCGCAC | -0.112
35 | TAAATGTA | 0.411
36 | TGCTACCA | 0.152
37 | AGTGAATG | 0.0707
38 | GCGAGAAA | -0.035
39 | AGGAGGAA | -0.159
40 | AAGTTGAG | -0.123
41 | AACAAATA | 0.295
42 | TAAATCGA | 0.0795
43 | ACTAGATA | 0.402
44 | ATTACGAG | 0.154
45 | CAAACTAA | 0.378
46 | ATACTAGC | 0.321
47 | CCGGCGAA | -0.00971
48 | ACATTGTA | 0.222
49 | ATTTTACC | 0.351
50 | GTGATATA | 0.25

Row | Sequence | binding signal [E-score]
51 | CGTAGATA | 0.258
52 | CACATGTA | 0.284
53 | AAGCAAAA | 0.0376
54 | TCGAGAAA | 0.135
55 | CCTGTAGA | 0.0279
56 | TGTATTAA | 0.241
57 | AAAGCATT | -0.0355
58 | ACAAAATA | 0.34
59 | ACAATGAC | 0.00584
60 | AATTGACT | 0.16
61 | CCTATGAA | -0.0665
62 | TAATAGTA | 0.401
63 | ACCATAGT | 0.207
64 | GTGTAGTA | 0.379
65 | AGAAAATA | 0.328
66 | AACGAAGC | -0.108
67 | CTCTATAA | 0.0692
68 | ATAACCAA | 0.276
69 | ACCGGTAA | 0.255
70 | AATATTAA | 0.334
71 | AAATATTA | 0.305
72 | ATAGACTA | 0.186
73 | CTAGCTAA | 0.133
74 | ACTAACTG | 0.163
75 | GTAGCTAC | 0.436

Row | Sequence | binding signal [E-score]
76 | CGACTATA | 0.151
77 | AATCTACC | 0.437
78 | GTACGATA | 0.252
79 | GCTATCTA | 0.33
80 | GGACTATA | 0.0812
81 | GTAGGAAC | 0.0415
82 | CGTAAATA | 0.343
83 | GAATATCA | 0.18
84 | ATATTTAC | 0.379
85 | ACATAAAC | 0.257
86 | AAGCAGAA | 0.142
87 | AAGTTCAT | 0.147
88 | ACTAATTG | 0.184
89 | GTGGCTGA | -0.0523
90 | AGTAGTAT | 0.405
91 | CCAATGGG | -0.118
92 | ACATCAAG | 0.00272
93 | ACGTATAC | 0.232
94 | ATTTATGG | 0.218
95 | ATATAGGG | -0.0461
96 | CTAAGCCA | 0.0287
97 | AACTACAC | 0.335
98 | GTAATTAC | 0.421
99 | CACGTCAA | 0.00857
100 | ACTTCGGA | -0.0792

Row | Sequence | binding signal [E-score]
101 | ATACAATG | 0.254
102 | CGATCTAG | 0.214
103 | CAGTTTTC | 0.0134
104 | AACTTCTA | 0.296
105 | CTATTCTA | 0.128
106 | AGCCTTAG | -0.181
107 | CGGAATTA | 0.239
108 | GTATAACA | 0.208
109 | AGAACATG | 0.223
110 | CTACTTTA | 0.31
111 | GAATCTCC | 0.00693
112 | CGGTGAAC | 0.00962
113 | CTACTATC | 0.323
114 | ACACATGA | 0.211
115 | CGTAAATC | 0.0869
116 | ATGGGCCG | -0.146
117 | CATCTATC | 0.289
118 | ATGTAGTA | 0.403
119 | CTATGTTA | 0.285
120 | GCAGTTTA | 0.0849
121 | AATATAAT | 0.228
122 | ACTACTTC | 0.193
123 | ATACTGTC | 0.0898
124 | AATACTCG | 0.085
125 | GTATACCA | 0.311

Row | Sequence | binding signal [E-score]
126 | AAGTAGAC | 0.00429
127 | AGGATGAT | -0.0933
128 | ACTACTCA | 0.281
129 | CGCCGACG | -0.0281
130 | AGTATTTC | 0.332
131 | AGGCCTCA | -0.155
132 | CAACAGTA | 0.316
133 | CACTACAA | 0.143
134 | GCAATGTA | 0.23
135 | ACAAATTA | 0.338
136 | CGAGATAG | 0.0866
137 | GAAATATA | 0.283
138 | AAACTAGG | 0.252
139 | ATATATTA | 0.467
140 | TAATAGCA | 0.257
141 | ACCATCTC | -0.0707
142 | TGCTTGAA | -0.0266
143 | GGTATATA | 0.386
144 | TAGTTTCA | 0.392
145 | TCTCGACA | -0.0144
146 | AACCTAAA | 0.102
147 | GGGTAGCA | -0.00107
148 | AATCTATA | 0.384
149 | AGTTCGTC | 0.0184
150 | TAGTACCA | 0.166

Row | Sequence | binding signal [E-score]
151 | CTATTTTC | 0.344
152 | ACAGCGAT | -0.0187
153 | ACCTAGAA | 0.109
154 | GTTATTCA | 0.0398
155 | AGCAGAGA | -0.129
156 | TATATGGA | 0.343
157 | AGTACTAC | 0.389
158 | CACATCTA | 0.268
159 | CAGATATA | 0.165
160 | AGTAGTAC | 0.336
161 | CCTACTAC | 0.258
162 | TACTATAA | 0.439
163 | CATATATC | 0.25
164 | AGTAGGTA | 0.404
165 | CTTTTTTC | 0.0367
166 | ATGTACAT | 0.409
167 | ACCAAGGT | -0.0988
168 | CTAGCTAC | 0.198
169 | GAATGGGA | -0.15
170 | AAATTATA | 0.413
171 | ATTAATGG | 0.0209
172 | ATTATACA | 0.363
173 | CAAGTACA | 0.165
